{
  "source": "PubChem BioAssay AID624354",
  "about": "(Sanford-Burnham Center for Chemical Genomics, 2012)",
  "note": "The whole screen tested about 360,000 compounds, of which about 3,800 (1.1%) were called active. This excerpt belongs to a sample that is enriched for actives. Unmarked numbers belong to inactive results.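 Rule for the calls: active = compounds causing at least 50% loss of cell viability in the single-dose screen, relative to plate controls; inactive = the rest.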",
  "data": [
    {"experiment": "viability loss with TRAIL in NB7+C8 cells, primary screen, TRAIL sensitizer project, cell-based, ATPlite luminescence (AID 624354)", "conditions": "at 10 µM, hits give high values", "values": [
      {"smiles": "CC1CCN(C(=O)c2cccc(S(=O)(=O)N3CCCc4ccccc43)c2)CC1", "inhibition (viability loss, TRAIL sensitization)": "9.56%"},
      {"smiles": "COc1cc(NC(=O)c2ccccc2)c(OC)cc1NC(=O)Cc1ccccc1", "inhibition (viability loss, TRAIL sensitization)": "-3.72%"},
      {"smiles": "C[C@@H]1CN([C@H](C)CO)C(=O)CCCn2cc(nn2)CO[C@H]1CN(C)S(=O)(=O)c1ccc(Oc2ccccc2)nc1", "inhibition (viability loss, TRAIL sensitization)": "2.33%"},
      {"smiles": "C/C(=N\\OC(=O)c1ccccc1)c1c(C)nc2cc(C)ccn12", "inhibition (viability loss, TRAIL sensitization)": "-6.57%"},
      {"smiles": "Cc1nc2cc(S(=O)(=O)C(F)(F)F)ccc2s1", "inhibition (viability loss, TRAIL sensitization)": "15.9%"},
      {"smiles": "O=C(NCc1cccnc1)c1ccccc1NC(=O)c1c(F)cccc1F", "inhibition (viability loss, TRAIL sensitization)": "-13.9%"},
      {"smiles": "COc1ccc(/C=C/c2noc(-c3ccccc3OC(C)=O)n2)cc1", "inhibition (viability loss, TRAIL sensitization)": "12.1%"},
      {"smiles": "O=C(CP(=O)(c1ccccc1)c1ccccc1)N1CCOCC1", "inhibition (viability loss, TRAIL sensitization)": "-4.37%"},
      {"smiles": "Nc1nc2ncccn2c1-c1ccccc1", "inhibition (viability loss, TRAIL sensitization)": "-21.7%"},
      {"smiles": "CS(=O)(=O)N(Cc1ccc(Cl)cc1)c1ccc(C(=O)NCCSCc2ccco2)cc1", "inhibition (viability loss, TRAIL sensitization)": "-4.92%"},
      {"smiles": "COc1ccc(N2c3ccccc3CN(Cc3ccccc3)[C@@H](C)[C@H]2Cc2ccc(-c3ccccc3)cc2)cc1", "inhibition (viability loss, TRAIL sensitization)": "-5.86%"},
      {"smiles": "COc1cc(NC(=O)c2ccc(-c3csc(C)n3)cc2)c(OC)cc1Cl", "inhibition (viability loss, TRAIL sensitization)": "25.1%"},
      {"smiles": "N/C(=N\\OC(=O)c1ccc([N+](=O)[O-])cc1)c1ccccn1", "inhibition (viability loss, TRAIL sensitization)": "24.5%"},
      {"smiles": "NNC(=O)C1CCCn2c1nc1sc3c(c1c2=O)CCCC3", "note": "(centres undefined)", "inhibition (viability loss, TRAIL sensitization)": "55.9% (active)"},
      {"smiles": "CN1OC[C@@H]2CN(C(=O)c3ccc(-c4ccccc4)cc3)[C@H](c3ccc(-c4cccc(F)c4)cc3)C[C@@H]21", "inhibition (viability loss, TRAIL sensitization)": "-16.6%"},
      {"smiles": "COc1cc(Nc2nc3ccc(Cl)cc3n3cnnc23)cc(OC)c1OC", "inhibition (viability loss, TRAIL sensitization)": "6.53%"},
      {"smiles": "Nc1ccccc1-c1nc2ccncc2[nH]1", "inhibition (viability loss, TRAIL sensitization)": "12.6%"},
      {"smiles": "CC(C)Nc1ccc(-n2nc3ccccc3[n+]2[O-])cc1", "inhibition (viability loss, TRAIL sensitization)": "54.6% (active)"},
      {"smiles": "O=C(NC(Cc1ccc(O)cc1)C(=O)O)/C(=C/c1ccccc1)NC(=O)c1ccccc1", "note": "(centres undefined)", "inhibition (viability loss, TRAIL sensitization)": "-22.8%"},
      {"smiles": "O=C(CN1C(=O)c2cccnc2Oc2ccc(Cl)cc21)Nc1ccc(F)cc1", "inhibition (viability loss, TRAIL sensitization)": "4.45%"},
      {"smiles": "CC(C)(C)CC(=O)Nc1nc(C(N)Cc2ccc(C(F)(F)F)cc2)cs1", "note": "(centres undefined)", "inhibition (viability loss, TRAIL sensitization)": "-0.292%"},
      {"smiles": "Cc1cc(N=Nc2ccc3ccccc3c2)ccc1O", "inhibition (viability loss, TRAIL sensitization)": "55.4% (active)"},
      {"smiles": "O=C(CSC(=S)N1CCCCC1)c1c(F)cccc1F", "inhibition (viability loss, TRAIL sensitization)": "3.44%"},
      {"smiles": "COc1cc(C(=O)N2CCOC23CCN(Cc2ccccc2)CC3)cc(OC)c1OC", "inhibition (viability loss, TRAIL sensitization)": "-0.803%"},
      {"smiles": "Cc1ccnc(NC(=O)CNC(=O)c2ccccc2)c1", "inhibition (viability loss, TRAIL sensitization)": "-13.7%"},
      {"smiles": "COc1ccc(C(=O)NCC[N+](C)(C)C)cc1", "inhibition (viability loss, TRAIL sensitization)": "-3.08%"},
      {"smiles": "CCCCc1cc(=O)oc2cc(C)cc(OCc3nn[nH]n3)c12", "inhibition (viability loss, TRAIL sensitization)": "10.2%"},
      {"smiles": "CCn1cc(C(=O)NCC(=O)NC(C)(C)CO)c(=O)c2cc3c(cc21)OCO3", "inhibition (viability loss, TRAIL sensitization)": "-16.5%"},
      {"smiles": "C(=N\\Nc1ccc2ccccc2n1)/c1ccc2c(c1)OCO2", "inhibition (viability loss, TRAIL sensitization)": "62.1% (active)"},
      {"smiles": "CN(CCO)c1ccc(/C=N/Nc2nncc3ccccc23)cc1", "inhibition (viability loss, TRAIL sensitization)": "95.3% (active)"},
      {"smiles": "Cn1c(=NC(=O)c2cnccn2)sc2ccccc21", "inhibition (viability loss, TRAIL sensitization)": "61.8% (active)"},
      {"smiles": "CC(=O)N1CCCc2cc(S(=O)(=O)N3CCCC(C(=O)N4CCN(c5cccc(Cl)c5)CC4)C3)ccc21", "note": "(centres undefined)", "inhibition (viability loss, TRAIL sensitization)": "35.8%"},
      {"smiles": "CCC(CC)c1nnc(NC(=O)C2CCN(C(=O)c3ccco3)CC2)s1", "inhibition (viability loss, TRAIL sensitization)": "-18.9%"},
      {"smiles": "COc1ccc(-c2noc(CNC(=O)C(C)Oc3ccccc3)n2)cc1", "note": "(centres undefined)", "inhibition (viability loss, TRAIL sensitization)": "-4.7%"},
      {"smiles": "CCOc1ccc(NC(=O)C2CCCN(C(=O)Nc3ccccc3)C2)cc1", "note": "(centres undefined)", "inhibition (viability loss, TRAIL sensitization)": "-15.9%"},
      {"smiles": "O=CNc1cc(-c2ccc(C(=O)N3CCOCC3)cc2)cn2c(-c3ccc(F)cc3)cnc12", "inhibition (viability loss, TRAIL sensitization)": "19.1%"},
      {"smiles": "Brc1ccc(-c2csc(N/N=C/c3cccnc3)n2)cc1", "inhibition (viability loss, TRAIL sensitization)": "2.52%"},
      {"smiles": "CCOc1ccc(S(=O)(=O)N2CCC(c3ccccc3)CC2)cc1C(=O)O", "inhibition (viability loss, TRAIL sensitization)": "-3.46%"},
      {"smiles": "COc1ccc(/C=N/NC(=O)C(C)N(c2ccc(OC)cc2)S(C)(=O)=O)cc1", "note": "(centres undefined)", "inhibition (viability loss, TRAIL sensitization)": "-5.4%"},
      {"smiles": "CC1(C(=O)NCc2ccco2)Cc2c(-c3ccc4c(c3)OCO4)ccnc2O1", "note": "(centres undefined)", "inhibition (viability loss, TRAIL sensitization)": "14.9%"},
      {"smiles": "O=C(COC(=O)c1ccc(O)cc1O)c1ccc2c(c1)OCCO2", "inhibition (viability loss, TRAIL sensitization)": "0.773%"},
      {"smiles": "Fc1ccc2cnc(-c3ccccc3)cc2c1", "inhibition (viability loss, TRAIL sensitization)": "-5.36%"},
      {"smiles": "O=C(NNc1c2ccccc2nc2ccccc12)c1cc2ccccc2cc1O", "inhibition (viability loss, TRAIL sensitization)": "11.6%"},
      {"smiles": "O=C(NCCc1ccccn1)c1cc(-c2ccc(Cl)cc2)nc2ccccc12", "inhibition (viability loss, TRAIL sensitization)": "7.97%"},
      {"smiles": "C=CCN(C(=O)Nc1ccc2c(c1)nc(C)n2C)c1ccccc1", "inhibition (viability loss, TRAIL sensitization)": "14.6%"},
      {"smiles": "COc1ccc(C(=O)/C=C/Nc2ccccn2)cc1", "inhibition (viability loss, TRAIL sensitization)": "73.3% (active)"},
      {"smiles": "Cc1nn(Cc2ccc(C(=O)N3N=C(C(F)F)CC3(O)C(F)F)cc2)c(C)c1[N+](=O)[O-]", "note": "(centres undefined)", "inhibition (viability loss, TRAIL sensitization)": "0.592%"},
      {"smiles": "COc1cc(SC)ccc1C(=O)Nc1nc(C)cs1", "inhibition (viability loss, TRAIL sensitization)": "92.9% (active)"},
      {"smiles": "O=C(COC(=O)/C=C/c1ccc(OC(F)F)cc1)NC1CCCCC1", "inhibition (viability loss, TRAIL sensitization)": "-8.42%"},
      {"smiles": "Cc1ccc(C(=O)Nc2ccn(C)n2)cc1", "inhibition (viability loss, TRAIL sensitization)": "14.4%"},
      {"smiles": "CCc1ccc(-n2c(=S)sc3c(=O)n(-c4ccccc4OC)c(=S)[nH]c32)cc1", "inhibition (viability loss, TRAIL sensitization)": "-3.67%"},
      {"smiles": "COCCNC(=O)CN(C(=O)CCC(=O)Nc1cc(C)on1)c1ccc(C)cc1C", "inhibition (viability loss, TRAIL sensitization)": "12.5%"},
      {"smiles": "CCN(CC)CCCC(C)n1c2nc(=O)[nH]c(=O)c-2nc2cc(Cl)ccc21", "note": "(centres undefined)", "inhibition (viability loss, TRAIL sensitization)": "48.4% (active)"},
      {"smiles": "CC(C)n1cnc2c(NCc3ccccc3)cc(OCC3CCN(C)CC3)cc21", "inhibition (viability loss, TRAIL sensitization)": "54.6% (active)"},
      {"smiles": "CC(/C=C/C1(O)C(C)CC(=O)CC1(C)C)OC1OC(CO)C(O)C(O)C1O", "note": "(centres undefined)", "inhibition (viability loss, TRAIL sensitization)": "14.6%"},
      {"smiles": "CN(C)c1cccc(NC(=O)c2ccc(-c3ccc(F)c(F)c3)c3ccoc23)c1", "inhibition (viability loss, TRAIL sensitization)": "20.1%"},
      {"smiles": "CC(C)=CCC/C(C)=C/C(=O)O", "inhibition (viability loss, TRAIL sensitization)": "-7.95%"},
      {"smiles": "O=C1NC[C@H](Cc2ccc(O)cc2)N(C[C@@H]2CCCN2C[C@H](Cc2ccccc2)N2C[C@H](Cc3ccccc3)N(CC3CCCCC3)C(=O)C2=O)C1=O", "inhibition (viability loss, TRAIL sensitization)": "-7.58%"},
      {"smiles": "COc1ccc(-c2cc3nc(NCCOc4ccccc4)ccn3n2)cc1", "inhibition (viability loss, TRAIL sensitization)": "2.79%"}
    ]}
  ]
}
